Measurements reported in PubChem BioAssay (NCI).
About 79,000 compounds went through this panel and 15% of them were active in at least one assay; those are over-represented in the sample as a whole. Calls of active or inactive are those of the source. No stated cut-off is given here; in the data, active means growth inhibition above about 70%; inactive means the rest.

Experiment: NCI Yeast Anticancer Drug Screen. Data for the sgs1 strain (AID 173);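 further: 0% = growth of vehicle-only control cultures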
Conditions: S. cerevisiae sgs1 mutant, at 1.2 µM, stronger effect = higher value
Method in brief: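 Vehicle-treated cultures served as reference for growth inhibition of a yeast strain altered in DNA damage repair or cell cycle control after compound exposure.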

SMILES | growth inhibition
CC(CN(C)C)C(=O)/C=C/c1ccc(Cl)c(Cl)c1 (configuration not stated) | 4% (inactive)
NC(=S)N1N=C2c3ccccc3CC[C@H]2[C@@H]1c1ccc(Cl)cc1 | 22% (inactive)
C/C(=N/NC(=S)Nc1ccccc1C)c1ccccn1 | -6% (inactive)
O=C1/C(=C/c2ccc(Cl)c(Cl)c2)CNC/C1=C\c1ccc(Cl)c(Cl)c1 | 29% (inactive)
CC(C)OP(=O)(OC(C)C)C(=NCCO)NNc1ccc([N+](=O)[O-])cc1 | 24% (inactive)
CC(C)(CN1CCCCC1)C(=O)CC(SCCS(=O)(=O)O)c1ccccc1 (configuration not stated) | 3% (inactive)
COC1=CCC23C(=O)C=CC(=O)C2(C1)C(=O)c1ccccc1C3=O (configuration not stated) | 10% (inactive)
c1ccc2nc3c(nc2c1)sc1ccccc13 | -2% (inactive)
O=C1c2ccccc2-c2ccc(N=Cc3ccccc3)cc21 | -13% (inactive)
CNC(=S)N/N=C(/C)CCC/C(C)=N/NC(=S)NC | 14% (inactive)
Nc1ccc(/C=C/c2ccc3cccnc3c2)cc1 | -1% (inactive)
COc1ccc2c3c1OC(C)C31CC(=O)CCC1CC2 (configuration not stated) | -1% (inactive)
CCOC(=O)Nc1ccc(C)c(NC(=O)OCC)c1 | 3% (inactive)
CCN(CC)CCNc1ccc2nc(C)n3c4ccc(OC)cc4c(=O)c1c23 | 27% (inactive)
O=C(c1cc(=O)c2ccc(O)cc2o1)c1ccc(Cl)cc1Cl | -18% (inactive)
CCCNC(=O)OCc1c(COC(=O)NCCC)c(-c2ccc(Cl)c(Cl)c2)n2c1CCC2 | 0% (inactive)
O=C(Cc1ccccc1)NN1C(=O)C(Cl)C1c1cc(Br)cc(Br)c1O (configuration not stated) | 4% (inactive)
